Experimental data as given in PMC7862700, “An all-to-all approach to the identification of sequence-specific readers for epigenetic DNA modifications on cytosine”.

Assays:
Test in all cases: DAPPL (digital affinity profiling via proximity ligation, sequencing); 10 mM Tris-HCl pH 7.5, 50 mM NaCl, 1 mM DTT, 4% glycerol, room temperature, 30 min; GST-TFs on glutathione beads, 16-mer random dsDNA library, 0.1% formaldehyde crosslink after washing; high values mean tight binding
Details in all cases: protein: recombinant; tags: N-terminal GST; dsDNA, one strand shown
FEV = molecular target: T1, FEV (Homo sapiens, UniProt Q99581 1-238)
T1 sequence: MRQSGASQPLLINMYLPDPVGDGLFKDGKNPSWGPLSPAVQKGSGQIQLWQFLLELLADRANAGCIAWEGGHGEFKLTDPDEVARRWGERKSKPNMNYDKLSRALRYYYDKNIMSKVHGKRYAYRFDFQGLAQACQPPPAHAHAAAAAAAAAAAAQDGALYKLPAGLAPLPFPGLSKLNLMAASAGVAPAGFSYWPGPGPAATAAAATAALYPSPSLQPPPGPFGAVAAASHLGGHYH
Summary of the method: (§1)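 A tag-only sample was pooled with DNA-barcoded human transcription factors that had been expressed in yeast as GST fusions and captured on glutathione beads. The pools were incubated for 30 min at room temperature with 200 nmole of a random double-stranded 16-mer DNA library in Tris/NaCl/DTT/glycerol buffer, then washed, crosslinked with 0.1% formaldehyde, proximity-ligated (BsaI/T4 ligase, 1 h, 37 °C), PCR-amplified and sequenced on an Illumina NextSeq500. Binding signal is each hexamer's read frequency for a factor divided by its frequency for the tag-only sample.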

ETV5 = ETV5 (Homo sapiens, UniProt P41161 1-510)
ETV5, sequence (P41161 whole entry): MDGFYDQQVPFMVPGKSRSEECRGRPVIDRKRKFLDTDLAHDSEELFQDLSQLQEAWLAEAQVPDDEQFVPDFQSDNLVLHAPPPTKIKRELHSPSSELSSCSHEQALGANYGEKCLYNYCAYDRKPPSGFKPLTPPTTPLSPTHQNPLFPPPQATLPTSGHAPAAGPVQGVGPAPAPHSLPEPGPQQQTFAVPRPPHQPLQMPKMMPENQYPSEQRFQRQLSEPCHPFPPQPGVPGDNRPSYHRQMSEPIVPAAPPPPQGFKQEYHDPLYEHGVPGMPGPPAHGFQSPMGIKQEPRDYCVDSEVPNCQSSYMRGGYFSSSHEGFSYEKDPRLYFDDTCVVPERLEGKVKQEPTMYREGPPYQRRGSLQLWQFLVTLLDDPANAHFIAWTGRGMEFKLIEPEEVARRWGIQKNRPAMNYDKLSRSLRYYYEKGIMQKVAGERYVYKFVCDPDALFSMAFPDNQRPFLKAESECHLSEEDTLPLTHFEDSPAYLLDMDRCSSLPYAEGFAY
Summary of the method: as §1

SPIC = molecular target: T2, SPIC (Homo sapiens, UniProt Q8N5J4 1-248)
T2 sequence: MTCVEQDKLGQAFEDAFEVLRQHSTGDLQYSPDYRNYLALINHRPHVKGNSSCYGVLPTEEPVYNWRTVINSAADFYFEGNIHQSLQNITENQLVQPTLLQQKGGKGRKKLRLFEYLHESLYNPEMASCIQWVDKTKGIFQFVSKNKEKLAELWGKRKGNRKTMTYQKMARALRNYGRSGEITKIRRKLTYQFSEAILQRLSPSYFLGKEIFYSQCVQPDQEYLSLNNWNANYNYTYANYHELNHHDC
Summary of the method: as §1

ELF4 = ELF4 (Homo sapiens, UniProt Q99607 1-663)
ELF4, sequence (Q99607 whole entry): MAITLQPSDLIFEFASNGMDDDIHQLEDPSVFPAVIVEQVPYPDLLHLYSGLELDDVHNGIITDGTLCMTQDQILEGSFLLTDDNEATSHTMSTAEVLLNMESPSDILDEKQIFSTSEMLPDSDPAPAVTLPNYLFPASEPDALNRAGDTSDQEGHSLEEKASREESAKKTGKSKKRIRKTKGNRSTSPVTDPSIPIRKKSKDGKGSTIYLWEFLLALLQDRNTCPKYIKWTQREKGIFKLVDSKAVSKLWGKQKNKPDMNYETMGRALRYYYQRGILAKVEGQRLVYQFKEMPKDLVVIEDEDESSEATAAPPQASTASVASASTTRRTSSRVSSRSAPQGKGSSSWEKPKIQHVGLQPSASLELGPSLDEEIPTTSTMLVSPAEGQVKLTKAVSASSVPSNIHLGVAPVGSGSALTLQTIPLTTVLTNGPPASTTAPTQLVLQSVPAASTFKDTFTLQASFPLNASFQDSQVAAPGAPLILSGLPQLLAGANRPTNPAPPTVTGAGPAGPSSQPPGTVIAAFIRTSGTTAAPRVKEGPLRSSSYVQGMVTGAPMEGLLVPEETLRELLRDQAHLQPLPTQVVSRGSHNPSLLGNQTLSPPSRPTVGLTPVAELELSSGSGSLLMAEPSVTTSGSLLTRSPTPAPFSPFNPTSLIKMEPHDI
Summary of the method: as §1

ELK4 = molecular target: T3, ELK4 (Homo sapiens, UniProt P28324-2 1-405)
T3 sequence: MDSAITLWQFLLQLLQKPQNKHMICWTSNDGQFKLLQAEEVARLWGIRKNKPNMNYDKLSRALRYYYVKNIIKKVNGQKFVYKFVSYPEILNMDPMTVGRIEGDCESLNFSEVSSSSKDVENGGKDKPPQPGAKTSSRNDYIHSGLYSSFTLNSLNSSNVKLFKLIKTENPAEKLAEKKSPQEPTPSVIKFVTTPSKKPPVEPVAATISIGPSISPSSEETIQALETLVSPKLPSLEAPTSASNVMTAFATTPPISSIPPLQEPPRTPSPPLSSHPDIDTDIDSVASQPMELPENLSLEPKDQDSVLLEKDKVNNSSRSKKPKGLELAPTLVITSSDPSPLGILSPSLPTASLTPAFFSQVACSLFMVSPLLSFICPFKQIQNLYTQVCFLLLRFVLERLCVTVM
Summary of the method: as §1

ETV2 = molecular target: T4, ETV2 (Homo sapiens, UniProt O00321 1-342)
T4 sequence: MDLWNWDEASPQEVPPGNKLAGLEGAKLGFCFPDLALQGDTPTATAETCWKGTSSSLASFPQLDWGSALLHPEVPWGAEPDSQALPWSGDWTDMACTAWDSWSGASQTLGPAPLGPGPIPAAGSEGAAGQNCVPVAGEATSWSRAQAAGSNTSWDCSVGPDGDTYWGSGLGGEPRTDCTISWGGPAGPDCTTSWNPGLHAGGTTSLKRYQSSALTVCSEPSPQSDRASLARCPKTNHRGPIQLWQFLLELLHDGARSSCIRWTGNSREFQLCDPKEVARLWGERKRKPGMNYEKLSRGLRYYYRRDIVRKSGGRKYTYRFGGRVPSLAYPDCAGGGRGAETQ
Summary of the method: as §1

ELF3 = molecular target: T5, ELF3 (Homo sapiens, UniProt P78545 1-371)
T5 sequence: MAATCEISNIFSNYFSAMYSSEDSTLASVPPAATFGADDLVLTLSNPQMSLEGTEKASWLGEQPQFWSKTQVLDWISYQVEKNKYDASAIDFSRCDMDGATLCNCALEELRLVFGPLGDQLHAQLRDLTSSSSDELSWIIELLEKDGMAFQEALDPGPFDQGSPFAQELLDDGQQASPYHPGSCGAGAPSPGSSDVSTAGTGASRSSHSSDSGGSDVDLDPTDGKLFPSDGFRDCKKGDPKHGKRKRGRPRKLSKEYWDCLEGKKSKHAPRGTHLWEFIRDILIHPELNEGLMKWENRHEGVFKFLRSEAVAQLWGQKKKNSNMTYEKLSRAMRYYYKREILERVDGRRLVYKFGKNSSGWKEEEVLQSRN
Summary of the method: as §1

ETV1 = ETV1 (Homo sapiens, UniProt P50549 1-477)
ETV1, sequence (P50549 whole entry): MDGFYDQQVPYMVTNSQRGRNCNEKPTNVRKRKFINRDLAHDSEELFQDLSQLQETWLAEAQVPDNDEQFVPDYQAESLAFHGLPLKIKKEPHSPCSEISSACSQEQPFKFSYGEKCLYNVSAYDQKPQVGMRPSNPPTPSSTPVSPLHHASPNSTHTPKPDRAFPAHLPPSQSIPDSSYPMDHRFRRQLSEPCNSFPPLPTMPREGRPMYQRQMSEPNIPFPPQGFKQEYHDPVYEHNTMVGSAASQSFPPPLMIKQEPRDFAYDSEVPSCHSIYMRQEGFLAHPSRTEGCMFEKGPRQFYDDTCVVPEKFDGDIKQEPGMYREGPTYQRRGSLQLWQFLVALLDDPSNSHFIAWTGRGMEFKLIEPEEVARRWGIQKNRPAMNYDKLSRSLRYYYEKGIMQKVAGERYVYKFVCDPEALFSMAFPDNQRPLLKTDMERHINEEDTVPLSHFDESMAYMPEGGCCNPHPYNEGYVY
Summary of the method: as §1

ERF = molecular target: T6, ERF (Homo sapiens, UniProt P50548 1-548)
T6 sequence: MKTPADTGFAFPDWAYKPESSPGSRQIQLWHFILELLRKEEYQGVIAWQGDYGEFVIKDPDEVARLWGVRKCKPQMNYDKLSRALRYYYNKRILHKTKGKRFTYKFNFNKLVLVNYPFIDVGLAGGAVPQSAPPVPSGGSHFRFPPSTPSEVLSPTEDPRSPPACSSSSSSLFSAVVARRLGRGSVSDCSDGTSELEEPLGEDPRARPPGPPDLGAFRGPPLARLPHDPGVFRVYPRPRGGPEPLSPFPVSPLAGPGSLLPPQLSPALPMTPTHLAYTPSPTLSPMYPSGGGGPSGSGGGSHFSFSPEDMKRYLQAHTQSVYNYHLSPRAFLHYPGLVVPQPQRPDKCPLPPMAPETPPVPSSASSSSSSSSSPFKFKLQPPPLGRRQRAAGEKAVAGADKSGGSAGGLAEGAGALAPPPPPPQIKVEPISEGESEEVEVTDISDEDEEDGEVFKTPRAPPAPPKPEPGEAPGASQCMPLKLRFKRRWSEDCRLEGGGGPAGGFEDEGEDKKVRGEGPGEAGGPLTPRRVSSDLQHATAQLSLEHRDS
Summary of the method: as §1

ETV3L = molecular target: T7, ETV3L (Homo sapiens, UniProt Q6ZN32 1-361)
T7 sequence: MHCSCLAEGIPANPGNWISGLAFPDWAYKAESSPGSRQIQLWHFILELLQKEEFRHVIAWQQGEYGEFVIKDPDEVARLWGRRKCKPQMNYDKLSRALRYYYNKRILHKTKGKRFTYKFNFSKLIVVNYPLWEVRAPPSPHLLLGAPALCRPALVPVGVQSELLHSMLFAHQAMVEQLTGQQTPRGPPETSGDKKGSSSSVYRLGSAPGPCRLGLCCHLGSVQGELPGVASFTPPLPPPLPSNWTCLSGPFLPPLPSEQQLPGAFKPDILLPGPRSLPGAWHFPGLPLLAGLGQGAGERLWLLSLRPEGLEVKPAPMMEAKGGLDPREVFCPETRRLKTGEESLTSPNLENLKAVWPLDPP
Summary of the method: as §1

ETS2 = molecular target: T8, ETS2 (Homo sapiens, UniProt P15036 1-469)
T8 sequence: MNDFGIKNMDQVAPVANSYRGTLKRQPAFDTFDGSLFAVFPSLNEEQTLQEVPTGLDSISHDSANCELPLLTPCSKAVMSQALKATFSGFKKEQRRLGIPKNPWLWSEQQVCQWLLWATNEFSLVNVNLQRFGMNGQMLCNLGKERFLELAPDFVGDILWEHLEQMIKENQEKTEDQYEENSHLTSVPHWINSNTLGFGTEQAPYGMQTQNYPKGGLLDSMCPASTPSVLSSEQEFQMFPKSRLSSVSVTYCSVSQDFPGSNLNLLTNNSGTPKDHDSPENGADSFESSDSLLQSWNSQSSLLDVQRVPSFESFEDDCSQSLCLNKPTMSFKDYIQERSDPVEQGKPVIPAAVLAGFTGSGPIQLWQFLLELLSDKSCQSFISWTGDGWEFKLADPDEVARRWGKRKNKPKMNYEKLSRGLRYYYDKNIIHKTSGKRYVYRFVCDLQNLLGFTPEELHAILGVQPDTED
Summary of the method: as §1

SPDEF = molecular target: T9, SPDEF (Homo sapiens, UniProt O95238 1-335)
T9 sequence: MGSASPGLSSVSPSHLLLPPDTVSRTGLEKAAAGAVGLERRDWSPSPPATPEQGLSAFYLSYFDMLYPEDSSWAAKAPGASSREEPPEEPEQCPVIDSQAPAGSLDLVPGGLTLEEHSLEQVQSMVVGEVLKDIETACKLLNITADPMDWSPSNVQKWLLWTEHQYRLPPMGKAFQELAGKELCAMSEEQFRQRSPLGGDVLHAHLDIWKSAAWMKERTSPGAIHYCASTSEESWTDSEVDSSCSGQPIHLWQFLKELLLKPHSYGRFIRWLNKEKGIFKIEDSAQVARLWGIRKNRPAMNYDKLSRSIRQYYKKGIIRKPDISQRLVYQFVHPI
Summary of the method: as §1

ETV7 = molecular target: T10, ETV7 (Homo sapiens, UniProt Q9Y603 1-341)
T10 sequence: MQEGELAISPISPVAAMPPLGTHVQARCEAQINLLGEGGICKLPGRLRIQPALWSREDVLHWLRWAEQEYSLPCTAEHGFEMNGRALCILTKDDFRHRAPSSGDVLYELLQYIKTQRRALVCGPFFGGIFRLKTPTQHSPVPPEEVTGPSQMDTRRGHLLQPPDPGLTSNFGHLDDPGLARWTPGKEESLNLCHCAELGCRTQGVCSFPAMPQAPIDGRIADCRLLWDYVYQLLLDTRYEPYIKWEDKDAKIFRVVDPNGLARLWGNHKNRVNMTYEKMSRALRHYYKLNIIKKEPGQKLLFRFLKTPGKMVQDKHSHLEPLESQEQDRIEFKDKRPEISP
Summary of the method: as §1

ELF5 = molecular target: T11, ELF5 (Homo sapiens, UniProt Q9UKW6-2 1-255)
T11 sequence: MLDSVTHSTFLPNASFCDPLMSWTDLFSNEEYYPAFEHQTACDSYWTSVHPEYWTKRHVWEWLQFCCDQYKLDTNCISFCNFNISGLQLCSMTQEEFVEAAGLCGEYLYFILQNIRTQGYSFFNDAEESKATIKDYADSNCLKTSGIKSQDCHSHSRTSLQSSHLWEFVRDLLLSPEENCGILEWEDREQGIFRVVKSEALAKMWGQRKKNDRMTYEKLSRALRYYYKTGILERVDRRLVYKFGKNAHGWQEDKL
Summary of the method: as §1

ETV3 = molecular target: T12, ETV3 (Homo sapiens, UniProt P41162-2 1-143)
T12 sequence: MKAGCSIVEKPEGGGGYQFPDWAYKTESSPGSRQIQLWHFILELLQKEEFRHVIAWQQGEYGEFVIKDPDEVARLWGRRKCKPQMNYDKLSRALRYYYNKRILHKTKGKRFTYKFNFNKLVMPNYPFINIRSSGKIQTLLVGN
Summary of the method: as §1

ETV6 = ETV6 (Homo sapiens, UniProt P41212 1-452)
ETV6, sequence (P41212 whole entry): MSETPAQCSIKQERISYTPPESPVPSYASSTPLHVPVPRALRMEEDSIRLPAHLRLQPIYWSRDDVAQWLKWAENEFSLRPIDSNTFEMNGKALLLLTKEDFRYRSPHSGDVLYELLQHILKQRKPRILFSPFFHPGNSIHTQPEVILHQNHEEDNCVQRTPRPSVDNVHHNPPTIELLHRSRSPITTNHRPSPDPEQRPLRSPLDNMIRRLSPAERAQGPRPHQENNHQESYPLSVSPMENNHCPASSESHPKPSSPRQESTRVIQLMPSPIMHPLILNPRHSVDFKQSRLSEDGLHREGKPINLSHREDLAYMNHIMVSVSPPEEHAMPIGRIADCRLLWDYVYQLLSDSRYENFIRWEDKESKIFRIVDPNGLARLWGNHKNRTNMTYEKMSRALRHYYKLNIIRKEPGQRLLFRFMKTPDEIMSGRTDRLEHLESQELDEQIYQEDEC
Summary of the method: as §1

Sequence | binding signal (FEV) | binding signal (ETV5) | binding signal (SPIC) | binding signal (ELF4) | binding signal (ELK4) | binding signal (ETV2) | binding signal (ELF3) | binding signal (ETV1) | binding signal (ERF) | binding signal (ETV3L) | binding signal (ETS2) | binding signal (SPDEF) | binding signal (ETV7) | binding signal (ELF5) | binding signal (ETV3) | binding signal (ETV6)
CCGCGT | 1.13 fold enrichment (6-mer frequency, TF over GST control) | 1.12 fold enrichment (6-mer frequency, TF over GST control) | 1.12 fold enrichment (6-mer frequency, TF over GST control) | 1.18 fold enrichment (6-mer frequency, TF over GST control) | 1.24 fold enrichment (6-mer frequency, TF over GST control) | 1.4 fold enrichment (6-mer frequency, TF over GST control) | 1.16 fold enrichment (6-mer frequency, TF over GST control) | 1.13 fold enrichment (6-mer frequency, TF over GST control) | 1.08 fold enrichment (6-mer frequency, TF over GST control) | 1.11 fold enrichment (6-mer frequency, TF over GST control) | 1.13 fold enrichment (6-mer frequency, TF over GST control) | 1.12 fold enrichment (6-mer frequency, TF over GST control) | 1.21 fold enrichment (6-mer frequency, TF over GST control) | 1.27 fold enrichment (6-mer frequency, TF over GST control) | 1.13 fold enrichment (6-mer frequency, TF over GST control) | 1.16 fold enrichment (6-mer frequency, TF over GST control)
CCATCC | 1.3 fold enrichment (6-mer frequency, TF over GST control) | 1.27 fold enrichment (6-mer frequency, TF over GST control) | 1.33 fold enrichment (6-mer frequency, TF over GST control) | 1.27 fold enrichment (6-mer frequency, TF over GST control) | 1.19 fold enrichment (6-mer frequency, TF over GST control) | 1.19 fold enrichment (6-mer frequency, TF over GST control) | 1.12 fold enrichment (6-mer frequency, TF over GST control) | 1.24 fold enrichment (6-mer frequency, TF over GST control) | 1.12 fold enrichment (6-mer frequency, TF over GST control) | 1.31 fold enrichment (6-mer frequency, TF over GST control) | 1.23 fold enrichment (6-mer frequency, TF over GST control) | 1.56 fold enrichment (6-mer frequency, TF over GST control) | 1.24 fold enrichment (6-mer frequency, TF over GST control) | 1.3 fold enrichment (6-mer frequency, TF over GST control) | 1.27 fold enrichment (6-mer frequency, TF over GST control) | 1.2 fold enrichment (6-mer frequency, TF over GST control)
